# Unmarked numbers belong to inactive results. For some of these results: Measured potencies and affinities stand elsewhere. The source made the active and inactive calls. Unless noted, the rule behind the calls is not given here.
# Key:
# [1] = antimalarial activity against Dd2 strain (AID 2302;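 active = growth inhibition above 50% at the single 2 µM test dose, taken to imply half-maximal potency below 2 µM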;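 note: 0% = DMSO untreated growth and 100% = chloroquine plus artemisinin killed control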); settings: P. falciparum Dd2 in RBCs, LDH growth readout, 72 h; at 2 µM; hits give high values
# [2] = human hepatoma cell viability loss – ATP luminescence, cytotoxicity control for P. falciparum antimalarial project, primary screen (AID 2303;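 active = inhibition above 50%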;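 note: 0% = DMSO wells and 100% = digitonin-killed cells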); settings: HepG2 viability, 24-48 h, at 10 µM, hits give high values
# [3] = molecular target: L-lactate dehydrogenase (Plasmodium falciparum (isolate CDC / Honduras)) (UniProt Q27743); assay: PfLDH activity inhibition – cell lysate, 3D7 strain, counter-screen for P. falciparum growth inhibition project (AID 2304);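 note: 0% = vehicle and 100% = reference inhibitor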; settings: P. falciparum 3D7 crude extract, LDH APAD/NBT absorbance; at 2 µM; hits give high values
# [4] = inhibition of 3D7 malaria parasite growth – strain 3D7 (AID 2306);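 note: 0% = DMSO wells and 100% = chloroquine plus artemisinin control wells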; settings: P. falciparum 3D7 erythrocytic growth, LDH absorbance, 72 h; at 2 µM; hits give high values
# [5] = molecular target: Calcium-dependent protein kinase 1 (Plasmodium falciparum (isolate 3D7)) (UniProt P62344); assay: PfCDPK1 kinase inhibitors, biochemical, TCAMS library (AID 1159585; cut-off not given, nearly all actives have IC50 up to about 0.98 µM;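 note: inhibitors leave more ATP so luminescence rises with inhibition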); settings: recombinant PfCDPK1, Kinase-Glo ATP depletion luminescence
# [6] = molecular target: Plasmodium falciparum protein kinase 6 (PK6, PF3D7_1337100) (UniProt Q8IDW1); assay: PfPK6 kinase inhibitors, biochemical, TCAMS library (AID 1159586); settings: recombinant PfPK6, Kinase-Glo ATP depletion luminescence
# [7] = molecular target: Protein kinase 7 (PK7), Plasmodium falciparum 3D7 (PF3D7_0213400) (UniProt Q7YTF7); assay: inhibition of Plasmodium PK7 catalytic activity – biochemical, TCAMS antimalarial set, Kinase-Glo luminescence (AID 1159587); settings: recombinant PfPK7, Kinase-Glo ATP depletion luminescence
# [8] = molecular target: Calcium-dependent protein kinase 4 (Plasmodium falciparum (isolate 3D7)) (UniProt Q8IBS5); assay: PfCDPK4 kinase inhibitors, biochemical, TCAMS library (AID 1159588; cut-off not given, nearly all actives have IC50 up to about 0.91 µM); settings: recombinant PfCDPK4, Kinase-Glo ATP depletion luminescence
# Chain of Calcium-dependent protein kinase 4 (Plasmodium falciparum (isolate 3D7)) (Q8IBS5 whole entry, looked up): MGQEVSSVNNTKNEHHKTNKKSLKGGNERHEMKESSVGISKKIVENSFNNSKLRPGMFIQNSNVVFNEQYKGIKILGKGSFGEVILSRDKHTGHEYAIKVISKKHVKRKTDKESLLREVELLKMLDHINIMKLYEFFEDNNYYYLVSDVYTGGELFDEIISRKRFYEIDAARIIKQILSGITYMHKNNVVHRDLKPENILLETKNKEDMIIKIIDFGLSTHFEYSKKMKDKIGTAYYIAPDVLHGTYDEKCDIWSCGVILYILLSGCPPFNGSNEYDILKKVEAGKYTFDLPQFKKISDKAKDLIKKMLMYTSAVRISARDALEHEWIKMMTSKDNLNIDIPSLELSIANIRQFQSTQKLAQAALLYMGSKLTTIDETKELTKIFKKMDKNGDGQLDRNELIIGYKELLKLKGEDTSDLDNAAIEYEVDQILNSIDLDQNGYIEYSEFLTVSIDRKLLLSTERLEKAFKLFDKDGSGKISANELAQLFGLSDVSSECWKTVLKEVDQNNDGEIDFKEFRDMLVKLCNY
# Chain of Protein kinase 7 (PK7), Plasmodium falciparum 3D7 (PF3D7_0213400) (Q7YTF7 1-343): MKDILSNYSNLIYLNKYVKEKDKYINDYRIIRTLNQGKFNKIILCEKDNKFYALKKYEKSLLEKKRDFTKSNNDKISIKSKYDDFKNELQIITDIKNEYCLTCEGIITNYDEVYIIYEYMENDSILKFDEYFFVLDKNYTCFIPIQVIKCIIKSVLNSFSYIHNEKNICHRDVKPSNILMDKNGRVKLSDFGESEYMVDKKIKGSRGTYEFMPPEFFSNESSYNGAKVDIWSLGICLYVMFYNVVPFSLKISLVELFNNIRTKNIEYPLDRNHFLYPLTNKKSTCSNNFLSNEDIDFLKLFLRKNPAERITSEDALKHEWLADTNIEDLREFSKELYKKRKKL
# Chain of L-lactate dehydrogenase (Plasmodium falciparum (isolate CDC / Honduras)) (Q27743 whole entry, looked up): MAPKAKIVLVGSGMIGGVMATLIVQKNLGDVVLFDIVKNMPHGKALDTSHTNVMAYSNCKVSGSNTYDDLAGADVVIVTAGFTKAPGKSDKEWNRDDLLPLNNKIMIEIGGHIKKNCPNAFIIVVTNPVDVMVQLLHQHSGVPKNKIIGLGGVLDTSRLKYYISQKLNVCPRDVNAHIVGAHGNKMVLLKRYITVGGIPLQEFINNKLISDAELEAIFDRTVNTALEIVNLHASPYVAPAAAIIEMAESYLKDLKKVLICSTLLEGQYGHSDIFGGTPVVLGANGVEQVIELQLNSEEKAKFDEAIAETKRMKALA
# Chain of Plasmodium falciparum protein kinase 6 (PK6, PF3D7_1337100) (Q8IDW1 1-305): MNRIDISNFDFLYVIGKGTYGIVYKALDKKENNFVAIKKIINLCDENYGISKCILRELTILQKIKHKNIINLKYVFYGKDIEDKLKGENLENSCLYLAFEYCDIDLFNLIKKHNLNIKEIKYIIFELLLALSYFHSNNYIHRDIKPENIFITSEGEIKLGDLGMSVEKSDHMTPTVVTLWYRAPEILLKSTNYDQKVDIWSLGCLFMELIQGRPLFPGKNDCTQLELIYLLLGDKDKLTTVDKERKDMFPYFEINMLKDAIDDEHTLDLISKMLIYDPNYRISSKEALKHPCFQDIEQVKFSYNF
# Chain of Calcium-dependent protein kinase 1 (Plasmodium falciparum (isolate 3D7)) (P62344 whole entry, looked up): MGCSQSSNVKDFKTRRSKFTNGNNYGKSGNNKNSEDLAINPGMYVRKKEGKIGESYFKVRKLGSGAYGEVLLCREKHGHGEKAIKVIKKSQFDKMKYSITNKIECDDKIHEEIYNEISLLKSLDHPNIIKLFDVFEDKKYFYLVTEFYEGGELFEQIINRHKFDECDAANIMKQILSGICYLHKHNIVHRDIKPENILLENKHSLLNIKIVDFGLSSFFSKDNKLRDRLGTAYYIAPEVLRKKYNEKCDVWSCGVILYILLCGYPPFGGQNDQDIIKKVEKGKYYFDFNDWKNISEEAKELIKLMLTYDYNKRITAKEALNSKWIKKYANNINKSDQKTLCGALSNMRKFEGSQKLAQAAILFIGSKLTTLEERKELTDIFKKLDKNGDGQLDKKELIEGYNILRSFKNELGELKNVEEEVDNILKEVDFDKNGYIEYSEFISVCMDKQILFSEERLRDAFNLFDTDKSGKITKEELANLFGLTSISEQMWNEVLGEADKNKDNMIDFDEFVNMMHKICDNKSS
Structure (SMILES),growth inhibition [1],inhibition [2],inhibition [3] [%],growth inhibition [4],outcome [5],outcome [6],outcome [7],outcome [8]
O=C(COc1ccccc1)N(Cc1ccc(-c2ccc(CNC3Cc4ccccc4C3)cc2)cc1)C1CCNCC1,8%,26%,-1,100% (active),inactive,inactive,inactive,inactive
COc1ccc2nc(C)cc(NCc3ccc4ccccc4c3)c2c1,75% (active),21%,-1,101% (active),inactive,inactive,inactive,inactive
CC(=O)Nc1nc(-c2ccccc2)[nH]c1C(N)=O,-2%,10%,4,99% (active),inactive,inactive,inactive,inactive
Cc1nn(-c2ccccc2)nc1C(=O)NC1CCN(CCNC(=O)c2ccc(Cl)c(Cl)c2)CC1,5%,15%,0,89% (active),inactive,inactive,inactive,inactive
C=CCc1cc(Cc2cnc(N)nc2N)cc(CCC)c1O,2%,54% (active),-1,90% (active),inactive,inactive,inactive,inactive
COc1ccc(C(c2ccc(N(C)C)cc2)c2ccc(N(C)C)cc2)cc1,99% (active),72% (active),1,101% (active),inactive,inactive,inactive,inactive
COc1ccc(-c2ccc(NC(=O)c3cccc(Cl)c3)c(F)c2)cc1CNC(C)C,14%,19%,-5,93% (active),inactive,inactive,inactive,inactive
CC(C)Nc1ccc(Nc2ccnc3cc4ccccc4cc23)cc1,81% (active),37%,-3,100% (active),inactive,inactive,inactive,inactive
O=C(/C=C/c1ccccc1Cl)Nc1ccc(Br)c(OCCN2CCCCC2)c1,25%,11%,-4,99% (active),inactive,inactive,inactive,inactive
O=C(NCc1cccc(Br)c1)c1ccc(CNC2CCN(Cc3ccccc3)CC2)cc1,49%,3%,4,100% (active),inactive,inactive,inactive,inactive
N#Cc1cccc(Nc2nccc(Nc3ccc(Oc4ccccc4)cc3)n2)c1,17%,12%,-6,94% (active),inactive,inactive,inactive,inactive
O=C(Nc1cccc(-c2cccc(-c3nc4ccc(C(F)(F)F)cc4[nH]3)c2)c1)c1cnc[nH]1,100% (active),14%,2,101% (active),inactive,inactive,inactive,inactive
CCc1ccc2nc(-c3ccc(F)cc3)nc(SCC(=O)Nc3sc(C)c(C)c3C#N)c2c1,5%,-15%,1,98% (active),inactive,inactive,inactive,inactive
O=C(Nc1ccc(C(F)(F)F)cc1)Nc1cccc([N+](=O)[O-])c1,98% (active),20%,4,101% (active),inactive,inactive,inactive,inactive
Cc1c(Cl)cccc1NC(=S)NN=Cc1ccccn1,85% (active),58% (active),5,99% (active),inactive,inactive,inactive,inactive
Nc1nc(N)c2c(Cl)c(N(Cc3ccccc3)Cc3ccccc3)ccc2n1,2%,66% (active),2,96% (active),inactive,inactive,inactive,inactive
CCc1cn2c3c(cc(C(=O)N[C@@H](Cc4ccccc4)[C@H](O)CNC(C)(C)c4cccc(OC)c4)cc13)N(C)S(=O)(=O)C2,99% (active),27%,-5,98% (active),inactive,inactive,inactive,inactive
Cc1c(F)cc(C(=O)NC2CC2)cc1-c1ccc2c(c1)c(C)nn2S(=O)(=O)c1cccs1,92% (active),34%,-3,91% (active),inactive,inactive,inactive,inactive
O=C(Nc1cccc(CN2CCCN(Cc3cccnc3)CC2)c1)c1cc2ccccc2s1,28%,15%,1,92% (active),inactive,inactive,inactive,inactive
N#Cc1ccc(CN2CCC(Oc3ccc(NC(=O)c4ccsc4)cc3Cl)C2)cc1 (stereo not drawn),79% (active),29%,-2,88% (active),inactive,inactive,inactive,inactive
CCN1CCN(Cc2ccc(NC(=O)c3cc4ccc5cccnc5c4[nH]3)cc2)CC1,97% (active),-3%,-3,100% (active),inactive,inactive,inactive,inactive

Structure (SMILES),growth inhibition [1],inhibition [2],inhibition [3] [%],growth inhibition [4],outcome [5],outcome [6],outcome [7],outcome [8]
Clc1ccc(-c2csc3ncnc(Cl)c23)cc1,95% (active),-3%,-6,94% (active),inactive,inactive,inactive,inactive
Cc1ccc2nc(C)n(C3CCN(C(=O)Cc4ccccc4C)CC3)c2c1,100% (active),2%,1,100% (active),inactive,inactive,inactive,inactive
CCCc1cnc2nc(N)nc(N)c2c1C,3%,68% (active),-3,93% (active),inactive,inactive,inactive,inactive
CC(C)Cn1c(Sc2ccc(C#N)c([N+](=O)[O-])c2)nnc1-c1cccs1,32%,9%,5,90% (active),inactive,inactive,inactive,inactive
Cc1cccc(OCC2CCN(c3ncc(C(=O)NC4CC4)cc3Cl)CC2)c1,78% (active),-4%,-2,90% (active),inactive,inactive,inactive,inactive
CN(Cc1ccc(NC(=O)NC2CCN(C(=O)/C=C/c3ccc(Cl)c(Cl)c3)CC2)cc1)C1CCOCC1,14%,9%,5,96% (active),inactive,inactive,inactive,inactive
CCN(C(=O)CSc1cc(C)c2cc(C)cc(C)c2n1)C1CCS(=O)(=O)C1 (stereo not drawn),82% (active),5%,-1,97% (active),inactive,inactive,inactive,inactive
O=C(NCCCCN1CCC(c2ccc3c(c2OCCO)CCCC3)CC1)c1ccc2oc(-c3ccc(C(F)(F)F)cc3)cc2c1,56% (active),54% (active),4,93% (active),inactive,inactive,inactive,inactive
CCCCCCCCn1c2c(c(=N)c3c1CCC3)CCCC2,100% (active),57% (active),2,101% (active),inactive,inactive,inactive,inactive
CC(C)c1cc2c(ccc3nc(N)nc(N)c32)o1,37%,66% (active),3,99% (active),inactive,inactive,inactive,inactive
COc1ccc(NC2=C(c3ccccc3)C(=O)c3ccccc32)cn1,84% (active),-9%,2,96% (active),inactive,inactive,inactive,inactive
NC(N)=NN=CC(=O)Nc1ccc(Br)cc1,1%,5%,0,100% (active),inactive,inactive,inactive,inactive
O=C(C=Cc1ccc(Cl)c(Cl)c1)NCCCCCN1CCCC(CCCNC(=O)/C=C/c2ccccc2)C1 (stereo not drawn),12%,92% (active),-4,98% (active),inactive,inactive,inactive,inactive
CC(C)(C)c1ccc2nc(-c3ccc(C(=O)NC4CCN(Cc5ccccc5)CC4)s3)[nH]c2c1,42%,24%,0,91% (active),inactive,inactive,inactive,inactive
O=C(NC1CCN(CC2(c3ccc(Cl)cc3)CCCCC2)CC1)c1ccn[nH]1,96% (active),-3%,4,98% (active),inactive,inactive,inactive,inactive
Cc1ccccc1CCNC(=O)c1ccc(N2CCN(c3ccncc3)CC2)nc1,20%,10%,-3,95% (active),inactive,inactive,inactive,inactive
CN1CCC(c2nc(N)no2)C1 (stereo not drawn),2%,15%,0,95% (active),inactive,inactive,inactive,inactive
Cn1cncc1-c1cc2c(Nc3ccc(OCc4ccccc4)cc3)ncnc2cn1,75% (active),-1%,4,99% (active),inactive,inactive,inactive,inactive
Oc1ccc(CCNc2nc(NCCCOc3cccc(CN4CCCCC4)c3Cl)nc(N3CCNCC3)n2)cc1,22%,26%,5,102% (active),inactive,inactive,inactive,inactive
COc1ccc2c(c1)CCCC2C(C)NCC(O)c1cccc(C(F)(F)F)c1 (stereo not drawn),99% (active),3%,-3,99% (active),inactive,inactive,inactive,inactive

# Source: PubChem BioAssay
